The subject of the test is VDR:RXRa (NR concentration 270 nM, RXRa partner concentration 90 nM). Briefly: PBM binding z-score (relative to random genomic background probes); higher = stronger binding; sequences stand for … in GC…GCGATTGACAGCGTAGAATGAAGG
As for the experimental part:
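Protein-binding microarray (Agilent 4x180K custom design, double-stranded 60-nt probes: 5' GC cap, 34-nt variable region, 24-nt constant primer region; full probe sequence given). Purified or IVT nuclear receptor:RXRα heterodimers (3:1 NR:RXRα, mostly 270:90 nM) or homodimers were incubated for 1 h in PBS with 2% milk and no ligand, then detected with Alexa488 antibodies. Fluorescence from o1-orientation probes (~5 replicates averaged) was converted to z-scores against 500 random hg19 background probes. Variable regions are seed direct-repeat (DR0–DR5) sites, all their single-nucleotide variants and half-site ablations.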
Regarding AGAACGAGAGCAATGAGTTGATAGCACGGGTGGC, the PBM binding z-score came out at 1.96.

GTACCAAGTTGAATAGGTCGTTGATGAGTAGGCG showed a PBM binding z-score of 0.387.

With TCTTGTAGATCAATAGGGGTTAAGAAAGTGCGCT, the PBM binding z-score came out at 2.64.

TCTAGTTGGTCTCGGAGGTCACACACGACGGGTA registered a PBM binding z-score of 3.75.

Turning to ACTTACTGGTCAACGAGGTTATAGCACGCGTATA, the PBM binding z-score is 5.15.

For the sequence TGAATGAGGCTAAAGATCAGGGAACGTGGCGTCG, the PBM binding z-score is -0.503.

In the case of GCATATAGGTAATACAAGGTTAAAGTCCGATTGT, the PBM binding z-score amounted to 1.6.

The sequence ACTATTAGTTGAGACCAGGGCAACCGATAGGTTG returned a PBM binding z-score of -0.036.

Sequence AGATTGAGGTTATTAAGATCAGGGAATTGCGGTC displayed a PBM binding z-score of 2.28.

TCATACAGGTAAAGGTGAAAGTCGAACGATATGA had a PBM binding z-score of 1.13.

The sequence CCAGACAGGTGAAAGGTAACTCAGTCTGGTACGC returned a PBM binding z-score of 0.989.

In turn, ATCTCTAGGTAAAGATAGCTCAGTGAATGCAAAT yielded a PBM binding z-score of -0.433.

In the case of CGTCCAAGGTCAGCAGGTCAGTTAAAGCGACGTG, the PBM binding z-score amounted to 4.23.

ATAATGAGGTTATTAAGATCAGGGAATTGCGGTC returned a PBM binding z-score of 2.88.

Regarding TTACGAAGGTGAGCTGAGGTCGTTGATCCAACTC, the PBM binding z-score stood at 4.16.

As for ATCGAAAGGTCGAAGGTGAGAATACCCACCCGAA, the PBM binding z-score came out at 2.7.

As for CGTCCAAGGTCAGCATGTCAGTGAAAGCGACGTG, the PBM binding z-score turned out to be 2.49.

Consider ACTAGCACGCCAAGGGTCACTCAAGATTAGTCCG, for which the PBM binding z-score was 2.97.

As for CAAACTAGGTCTCCGGAAGGTCAAAGTCCGCATG, the PBM binding z-score turned out to be 3.06.

In turn, GGAACGAGGGCATTCGCGTTGATAGCATGGCGAT showed a PBM binding z-score of 1.53.

The sequence ACTATTAGTTGACTAAGGGCAACCGATACGACGC showed a PBM binding z-score of 1.29.

AGAATGAGCTTAAGATCAGGGAAACAGAATACAT gave a PBM binding z-score of -0.396.

For the sequence GTACCAAGGTGAATAGGTCGTTGACGAGTAGGCG, the PBM binding z-score is 0.987.

As for ATACCAAGATGATCGTGAGGTCGTTGATACTAAC, the PBM binding z-score was found to be 1.78.

The sequence ATCTCTAGGTACCAAGTTCAGTGAAAGAGAGGAC yielded a PBM binding z-score of 1.64.

ACTATTAGTTGACTTAGGGCCACCGATACGACGC came in with a PBM binding z-score of 0.067.

In the case of CCTGCTAAGTCATGGTCAGCTAATCTACAGTATG, the PBM binding z-score was -0.252.

Take GCAGACAGGTGAAACGCAGGTACCTCAGGGTGGC: the PBM binding z-score is -0.756.

ATCTCTAGGTAAAGATCAGTGAAAGATCGATAGA displayed a PBM binding z-score of -0.0816.

In turn, CTCGAAGGGTCGGTTGAGGTGAGTATACGGATAA yielded a PBM binding z-score of 1.25.

In turn, TCTAGTTGGTCAAAGGTCACACTCTCGAAATGCG showed a PBM binding z-score of 5.

Take AGAATGAGGCTATACGTAGATCAGGGAAGAAAGT: the PBM binding z-score is -0.45.

In turn, CGAACGAGCGCATGAGTTGATAGCAAATGCCGAT gave a PBM binding z-score of -0.307.

On to TCATATCGGTAAACAGGTGAAAGTCCGTAAGTTA, for which the PBM binding z-score was determined as 0.935.

CAAACTAGGTCAAAGGTCACAGTCGAGCCAACCA: the PBM binding z-score amounted to 6.63.

Turning to CCTTACGGGTCACTGACAGGATATAGCATTTGGA, the PBM binding z-score was 3.36.

The sequence TGAATGAGTTTAAAGATCAGGGAACGTGGCGTCG returned a PBM binding z-score of 1.09.

The sequence TTGCCTAGGTCATTCAGGGGCCAGTATAGAAAGC returned a PBM binding z-score of 3.15.

The sequence TCATATAGGTAAAAGCTGAAAGTCGGTGTGGTAA showed a PBM binding z-score of 0.748.

Regarding TGTCAAAGTTCAAACGTAACGTAAGTATCCACAC, the PBM binding z-score was determined as 4.68.

The record behind these values is the supplement of paper PMC6555819.
